The source made the active and inactive calls.
Columns and labels:
[1] = compounds binding Alexa647 anti-His antibody – biochemical, small-molecule microarray, 635 nm fluorescence, artefact control for SMM control protein annotation, primary screen (AID 1128); conditions: higher = more signal;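 also: score merges feature fluorescence with signal-to-noise for each printed compound spot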
[2] = system: Human papillomavirus type 1a E7 protein (residues 1-88); experiment: HPV1a E7 small-molecule binders, primary screen, biochemical, small-molecule microarray, residues 1-88, 635 nm (AID 1129); conditions: small-molecule microarray binding, fluorescence 635 nm; higher = more signal
[3] = target: Focal adhesion kinase 1 (Homo sapiens) (UniProt Q05397); experiment: PTK2 protein binding on printed compound slides – biochemical, small-molecule microarray, 635/667 nm fluorescence, BSA, DTT, primary screen (AID 1130); conditions: 635 nm fluorescence, higher = more signal;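 also: composite of spot emission at 667 nm and signal to noise over triplicate slides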
[4] = system: Fibrinogen (Alexa647-labelled); experiment: Alexa647-fibrinogen binding to printed small molecules – biochemical, small-molecule microarray, 635/667 nm fluorescence, artefact control for SMM control-protein annotation, profiling panel (AID 1131); conditions: fibrinogen-A647 binding fluorescence, higher = more signal;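 also: z-score merges 667 nm fluorescence with per-spot signal-to-noise over triplicate slides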
[5] = target: Follistatin (Homo sapiens) (UniProt P19883); experiment: FST protein binding to printed compounds – biochemical, small-molecule microarray, 635/667 nm fluorescence, primary screen (AID 1132); conditions: 635 nm fluorescence, higher = more signal
[6] = target: Fibroblast growth factor 2 (Homo sapiens) (UniProt P09038); experiment: basic fibroblast growth factor binding to printed compounds – biochemical, small-molecule microarray, 635/667 nm fluorescence, primary screen (AID 1133); conditions: FGF2, fluorescence 635/667, higher = more signal
[7] = JC-1 mitochondrial potential readout, lung cancer cells – cell-based, A549, JC-1 fluorescence, basal, 24 h, 100 nL, profiling panel (AID 1138); conditions: higher = more signal;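 also: A549 lung adenocarcinoma cells under basal conditions with no added stimulus; test concentration not given here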
Lefty1 = Lefty1 protein binding to printed compounds – biochemical, small-molecule microarray, 635/667 nm fluorescence, primary screen (AID 1139); conditions: fluorescence 635/667, higher = more signal
[8] = system: wheat germ agglutinin (Triticum aestivum), Alexa647-labelled; experiment: Alexa647-WGA lectin binding to printed small molecules – biochemical, small-molecule microarray, 635/667 nm fluorescence, artefact control for SMM control-protein annotation, profiling panel (AID 1140); conditions: WGA-A647 binding, 635 nm fluorescence, higher = more signal;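 also: score merges 667 nm feature emission with signal to noise over triplicate slides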
[9] = target: Luciferin 4-monooxygenase (Photinus pyralis) (UniProt P08659); experiment: inhibition of purified Photinus pyralis luciferase – biochemical, luminescence, purified enzyme, 2006 set, primary screen (AID 1141); conditions: purified firefly luciferase, SteadyGlo luminescence, 30 min; higher = more signal, called active from +8 up or from −8 down;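 also: cell-free assay with purified firefly luciferase at 100 ng per well in PBS; test concentration not given here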
Luciferin 4-monooxygenase (Photinus pyralis), sequence (P08659 whole entry, looked up): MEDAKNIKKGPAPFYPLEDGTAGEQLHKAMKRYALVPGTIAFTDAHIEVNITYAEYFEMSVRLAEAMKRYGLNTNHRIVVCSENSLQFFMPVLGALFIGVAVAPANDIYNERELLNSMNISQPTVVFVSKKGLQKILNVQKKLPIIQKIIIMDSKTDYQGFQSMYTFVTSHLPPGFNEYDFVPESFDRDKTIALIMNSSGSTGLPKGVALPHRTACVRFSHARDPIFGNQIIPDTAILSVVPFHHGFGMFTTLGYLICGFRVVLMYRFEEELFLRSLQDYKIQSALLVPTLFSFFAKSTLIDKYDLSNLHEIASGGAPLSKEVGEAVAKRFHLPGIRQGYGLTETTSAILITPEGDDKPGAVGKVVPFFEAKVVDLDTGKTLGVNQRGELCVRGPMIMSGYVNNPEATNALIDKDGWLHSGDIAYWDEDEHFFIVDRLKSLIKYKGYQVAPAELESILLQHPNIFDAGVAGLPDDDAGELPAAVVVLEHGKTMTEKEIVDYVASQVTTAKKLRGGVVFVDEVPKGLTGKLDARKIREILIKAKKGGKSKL

Focal adhesion kinase 1 (Homo sapiens), sequence (Q05397 whole entry, looked up): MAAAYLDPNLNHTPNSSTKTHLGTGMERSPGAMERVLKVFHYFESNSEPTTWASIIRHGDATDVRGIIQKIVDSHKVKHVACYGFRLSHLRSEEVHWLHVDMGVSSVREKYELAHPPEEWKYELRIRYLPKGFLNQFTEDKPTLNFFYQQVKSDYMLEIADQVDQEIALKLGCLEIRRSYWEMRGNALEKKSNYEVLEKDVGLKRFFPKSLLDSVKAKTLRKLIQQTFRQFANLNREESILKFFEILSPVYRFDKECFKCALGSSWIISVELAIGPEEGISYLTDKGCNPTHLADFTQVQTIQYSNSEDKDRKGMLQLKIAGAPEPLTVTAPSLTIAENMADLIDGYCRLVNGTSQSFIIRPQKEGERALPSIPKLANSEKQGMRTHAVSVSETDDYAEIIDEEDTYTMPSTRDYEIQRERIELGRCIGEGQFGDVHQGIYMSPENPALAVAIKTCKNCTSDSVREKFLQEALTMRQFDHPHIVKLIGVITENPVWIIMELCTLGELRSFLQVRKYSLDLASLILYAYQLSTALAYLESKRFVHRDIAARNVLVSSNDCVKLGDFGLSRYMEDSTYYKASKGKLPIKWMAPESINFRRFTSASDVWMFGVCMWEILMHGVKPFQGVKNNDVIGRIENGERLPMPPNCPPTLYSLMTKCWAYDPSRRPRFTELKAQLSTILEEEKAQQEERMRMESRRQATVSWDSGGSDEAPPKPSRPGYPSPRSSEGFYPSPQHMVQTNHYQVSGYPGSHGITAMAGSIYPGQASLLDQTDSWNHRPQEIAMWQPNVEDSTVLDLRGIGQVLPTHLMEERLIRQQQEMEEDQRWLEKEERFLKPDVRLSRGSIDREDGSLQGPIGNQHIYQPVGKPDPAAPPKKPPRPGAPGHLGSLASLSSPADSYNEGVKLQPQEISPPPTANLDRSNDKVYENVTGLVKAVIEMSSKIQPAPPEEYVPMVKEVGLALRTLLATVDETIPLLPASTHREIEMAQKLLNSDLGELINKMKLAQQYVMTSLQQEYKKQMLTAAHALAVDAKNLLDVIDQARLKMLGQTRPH
Fibroblast growth factor 2 (Homo sapiens), sequence (P09038 whole entry, looked up): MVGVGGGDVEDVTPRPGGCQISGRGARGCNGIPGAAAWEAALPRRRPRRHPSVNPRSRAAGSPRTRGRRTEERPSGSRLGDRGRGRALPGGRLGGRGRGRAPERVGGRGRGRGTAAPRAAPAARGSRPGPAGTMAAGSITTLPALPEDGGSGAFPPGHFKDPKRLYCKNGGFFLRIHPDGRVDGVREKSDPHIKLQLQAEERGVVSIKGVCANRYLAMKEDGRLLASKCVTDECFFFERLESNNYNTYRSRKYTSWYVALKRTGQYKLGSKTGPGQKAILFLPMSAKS
Follistatin (Homo sapiens), sequence (P19883 whole entry, looked up): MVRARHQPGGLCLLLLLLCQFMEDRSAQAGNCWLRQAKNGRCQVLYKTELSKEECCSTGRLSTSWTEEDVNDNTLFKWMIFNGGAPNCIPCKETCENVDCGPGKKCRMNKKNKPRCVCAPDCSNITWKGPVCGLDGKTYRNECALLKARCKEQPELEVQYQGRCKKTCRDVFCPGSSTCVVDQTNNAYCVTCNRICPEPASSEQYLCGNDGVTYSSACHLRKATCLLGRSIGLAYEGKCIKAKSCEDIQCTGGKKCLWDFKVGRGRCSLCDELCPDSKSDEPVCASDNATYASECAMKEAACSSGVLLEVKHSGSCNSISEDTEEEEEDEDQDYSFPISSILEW

SMILES	composite z-score [1]	composite z-score [2]	composite z-score [3]	composite z-score [4]	composite z-score [5]	composite z-score [6]	z-score [7]	composite z-score (Lefty1)	composite z-score [8]	z-score [9]
Cc1ccc(S[C@]2(C(=O)NCc3ccccc3)CC(=O)N(Cc3cc(C(F)(F)F)cc(C(F)(F)F)c3)[C@@H]2c2ccc(CO)cc2I)cc1	-1.1	-0.774	0.438	-0.885	-1.18	-1.45	1.61	-1.25	-0.799	-0.461 (inactive)
CN(C)C(=O)[C@@]1(CCC(=O)OC(C)(C)C)N=C(c2ccc(OCCCO)cc2)O[C@H]1c1ccccc1CN=[N+]=[N-]	2.38	1.17	0.821	1.01	1.29	0.512	0.123	-0.597	1.05	-0.659 (inactive)
[N-]=[N+]=NCc1ccccc1[C@H]1OC(c2ccc(OCCCO)cc2)=N[C@@]1(CCS(=O)(=O)c1ccccc1)C(=O)NCc1ccccc1	1.41	1.2	0.13	0.941	1.36	0.623	0.453	0.189	0.703	-1.41 (inactive)
CN1C(=O)C2C=CC(C(O)c3ccc(F)cc3)N(NC(=O)OC(C)(C)C)C2C1=O (stereo not given)	0.322	0.878	0.22	0.81	0.344	-0.475	-0.946	0.0813	0.381	-0.507 (inactive)
COCC(=C=CC[C@@H](O)c1cccc(OCCO)c1)CCO	-0.128	-0.113	-0.128	0.984	0.734	0.377	0.293	0.565	1.1	-1.31 (inactive)
CN(C)C(=O)[C@@]1(Cc2ccccc2N=[N+]=[N-])N=C(c2ccc(OCCCO)cc2)O[C@H]1c1ccccc1	1.78	1.25	0.235	0.992	1.15	1.37	-0.238	-0.442	1.22	-2.17 (inactive)
CN(C)CCCC[C@@H]1NC(=O)[C@@H]2C[C@H](C(=O)O)[C@H](c3cccc(OCCO)c3)N2C1=O	1.22	-0.544	-0.335	0.438	0.072	1.17	0.0092	-0.528	-0.138	-0.836 (inactive)
COc1ccc(NC(=O)O[C@H]2[C@@H]3OC(=O)[C@H](Cc4cccc(Br)c4)C/C=C/C[C@@H](Cc4cccc(Br)c4)C(=O)O[C@H]3[C@@H](OC)O[C@@H]2CO)cc1	0.66	0.632	1.73	0.145	0.358	0.293	1.69	1.16	0.464	-1.29 (inactive)
COCCOC(=O)N1C(=O)[C@@]2(c3cc(C#CC4=CCCCC4)ccc31)[C@H](c1ccc(O)cc1)N1[C@H](c3ccccc3)[C@H](c3ccccc3)OC(=O)[C@H]1[C@@H]2C(=O)NC[C@H](O)c1ccccc1	1.13	1.22	0.26	0.813	1.22	0.685	-1.14	0.858	0.781	-1.08 (inactive)
COC(=O)C(CC#Cc1ccc2c(c1)[C@]1(C(=O)N2)[C@H](c2ccc(OCCO)cc2)N2[C@H](c3ccccc3)[C@H](c3ccccc3)OC(=O)[C@H]2[C@@H]1C(=O)N1CCN(c2ncccn2)CC1)C(=O)OC	1.92	1.21	-0.528	0.993	1.37	1.35	-1.56	0.857	1.04	-0.195 (inactive)
COCCCNC(=O)[C@@]1(c2ccc([N+](=O)[O-])cc2)CC(=O)N(CC23CC4CC(CC(C4)C2)C3)[C@@H]1c1ccc(CO)cc1I	1.77	0.892	0.0865	0.705	1.16	0.614	-0.189	-0.122	0.47	0.482 (inactive)

— PubChem BioAssay
